Rows were chosen to be rich in hits. Some 1.8% of all compounds tested hit in one or more screens of this group.
PME-1 primary – PME-1 inhibitors via competitive probe labeling, primary screen, biochemical, fluorescence polarization, FP-Rh probe, HTS; Protein phosphatase methylesterase 1 (Homo sapiens), Q9Y570; recombinant PME-1; inhibition, % at 5.9 µM; 320,000 tested, 0.53% active;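 active means inhibition above the campaign mean of all compounds plus 3 SD, cut at about 26% in these data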;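 further: competitive labeling of PME-1 active site by serine hydrolase directed probe; 0% = PME-1 with DMSO and 100% = wells lacking PME-1 enzyme; inhibitors block probe labeling so polarization falls and inhibition rises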
Fam108B counter – mouse Fam108B serine hydrolase inhibitors, primary screen, counter-screen for RBBP9 inhibitor project, biochemical, fluorescence polarization; AID 1947, 2009; recombinant Fam108B, FP-Rh probe fluorescence polarization; 300,000 tested, 0.33% active; inhibition, % at 9.51 µM;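 active means inhibition above the screen mean inhibition plus 3 SD, computed separately per campaign, cut at about 18% in these data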;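 further: inhibitors lower polarization as less probe binds the enzyme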
GSTO1 counter – inhibitors of recombinant GSTO1, primary screen, counter-screen for RBBP9 inhibitor project, biochemical, fluorescence polarization; activity-based probe fluorescence polarization; inhibition, % at 5.96 µM; 300,000 tested, 1.1% active; AID 1974, 2009;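 active means inhibition above the campaign mean inhibition plus 3 SD, cut at about 35% in these data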;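 further: 0% = GSTO1-1 with DMSO and 100% = wells lacking GSTO1-1 enzyme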
Target sequence (P78417 whole entry, looked up): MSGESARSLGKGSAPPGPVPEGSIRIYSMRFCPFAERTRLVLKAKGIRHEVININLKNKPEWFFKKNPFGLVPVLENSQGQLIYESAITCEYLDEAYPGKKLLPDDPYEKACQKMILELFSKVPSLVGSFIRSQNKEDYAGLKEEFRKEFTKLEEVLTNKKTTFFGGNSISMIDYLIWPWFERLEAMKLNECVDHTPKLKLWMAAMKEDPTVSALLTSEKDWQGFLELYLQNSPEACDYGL
LYPLA2 inh – LYPLA2 inhibitors, primary screen, counter-screen for PME1 inhibitor project, biochemical, fluorescence polarization, FP-Rh probe ABPP | recombinant LYPLA2 | inhibition, % at 5.9 µM | 320,000 tested, 0.38% active | AID 2177, 2009;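 active means inhibition above the screen-wide mean plus 3 SD, limit set per campaign, cut at about 26% in these data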;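 further: 0% = LYPLA2 with DMSO and 100% = wells lacking LYPLA2 enzyme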
Target sequence (O95372 whole entry, looked up): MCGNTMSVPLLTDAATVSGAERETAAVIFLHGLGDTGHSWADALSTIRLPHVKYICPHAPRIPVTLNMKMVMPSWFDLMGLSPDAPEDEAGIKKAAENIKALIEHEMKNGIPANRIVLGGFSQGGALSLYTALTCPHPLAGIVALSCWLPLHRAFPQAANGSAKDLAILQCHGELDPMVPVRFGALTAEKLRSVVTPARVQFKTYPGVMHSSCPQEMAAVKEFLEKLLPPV
LYPLA1 counter – LYPLA1 inhibitors, primary screen, counter-screen for PME1 inhibitor project, biochemical, fluorescence polarization, FP-Rh probe ABPP; recombinant LYPLA1; inhibition, % at 5.9 µM; 320,000 tested, 0.16% active;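 active means inhibition above the mean of all tested compounds plus 3 SD, set per campaign, cut at about 14% in these data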;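 further: inhibitors block serine hydrolase probe labeling of LYPLA1 so polarization falls; 0% = enzyme with DMSO and 100% = wells lacking LYPLA1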
PAD4 FP inh – human PAD4 inhibitors, primary screen, biochemical, fluorescence polarization, 1536-well format. recombinant PAD4, RCA probe fluorescence polarization. inhibition, % at 6.36 µM. 330,000 tested, 0.41% active. AID 485272, 2010;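 active means percent inhibition above a cutoff equal to the mean of all tested compounds plus 3 SD, cut at about 15% in these data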;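 further: 0% = PAD4 with RCA probe and DMSO and 100% = probe without PAD4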
Active calls of the source: *.

SMILES	PME-1 primary	Fam108B counter	GSTO1 counter	LYPLA2 inh	LYPLA1 counter	PAD4 FP inh
Nc1[nH]ncc1S(=O)(=O)c1ccccc1	-9	3	-1	1	-1	0
Cc1cc(C)n(C(=O)c2ccc(S(=O)(=O)NCC3CCCO3)cc2)n1 (configuration not stated)	9	-2	4	-1	-2	-13
Cc1cccc2nc3c(nc12)CCCC3	-7	-2	-1	6	-1	-2
COc1ccc(OC)c(CNC(=O)CCCc2cn(C)c3ccccc23)c1	1	-2	2	3	2	0
COc1ccc(/C=N/NC(=S)Nc2ccccc2[N+](=O)[O-])cc1O	35*	16	3	1	-1	-1
Cc1cc(NS(=O)(=O)c2ccc(Nc3nc(-c4sc(N)nc4C)cs3)cc2)no1	-8	15	37*	-10	-16	-21
Cc1ccc(O)c(NC(=O)c2noc(C(C)C)c2[N+](=O)[O-])c1	7	1	35*	10	-4	0
CC(C)(C)OC(=O)NCCCC1=CC2=CC(=O)C(C)(OC(=O)C3CCCC3)C(=O)C2=CO1 (configuration not stated)	9	1	13	9	13	26*
CCCn1c(CNc2ccccc2O)nc2ccccc21	5	12	35*	3	-2	5
Cc1ccc(OCC(=O)N/N=C/c2cc([N+](=O)[O-])ccc2N2CCCCC2)cc1	7	-3	2	5	4	-4
CCOC(=O)C1=C(C)OC2(O)c3ccccc3C(=O)C12O (configuration not stated)	1	2	74*	-2	3	-15
Nc1[nH]n(-c2ccccc2)c(=O)c1N=Nc1ccc2c(c1)OCO2	33*	18	15	6	2	-1
COc1cccc(-c2nc(NC3CCCC3)c3ccccc3n2)c1O	27*	15	5	0	-5	2
O=C(N/N=C\c1ccc([N+](=O)[O-])s1)c1cncc(Br)c1	5	10	43*	10	2	3
C/C(=N\NC(=O)COc1ccc(C(C)(C)C)cc1)c1ccc(N2CCOCC2)cc1	-2	5	3	4	0	1
O=C1c2cccc3cccc(c23)C(=O)N1CCN1CCN(CC(O)COc2ccccc2)CC1 (configuration not stated)	2	-3	-2	31*	3	-5
Cc1ccc(-c2[nH]nc3c2C(c2ccoc2)C(C#N)=C(N)O3)cc1C (configuration not stated)	-3	-3	44*	5	2	-15
COc1ccc(N(C(=O)CCl)C(C(=O)NC2CCCCC2)c2cccnc2)cc1 (configuration not stated)	4	0	98*	7	4	2
COc1ccc(/C=N/Nc2cc(C)nc(-n3nc(C)cc3C)n2)c(OC)c1	54*	2	4	1	2	-1
COc1ccc(/C=N/Nc2cc(N(C)C)nc(N(C)C)n2)cc1	6	0	52*	-1	-2	-9
CCOC(=O)c1ccc(S(=O)(=O)Nc2ccc(N3CCOCC3)cc2)cc1	-1	0	11	-4	-1	1
Cc1ccc(C(=O)N2CCN(S(=O)(=O)c3ccc(C(C)C)cc3)CC2)s1	4	1	-2	-2	-1	2
Cc1ccccc1C(=O)NCC(=O)OC(C)C(=O)NCc1ccco1 (configuration not stated)	2	4	1	2	0	-6
Cc1ccc(S(=O)(=O)N/N=C/c2ccc(O)c(O)c2)cc1[N+](=O)[O-]	-5	-4	50*	0	2	-3
CC(C)c1ncc(C(O)c2cccc3ccccc23)n1C (configuration not stated)	-1	-2	36*	0	-2	0
SMILES	PME-1 primary	Fam108B counter	GSTO1 counter	LYPLA2 inh	LYPLA1 counter	PAD4 FP inh
Nc1cccc(C(=O)Nc2cccc3ncccc23)c1	-3	4	-1	0	2	-7
N#CC1=C(N)C(C#N)(C#N)C(c2cccnc2)C2CN(C(=O)OCc3ccccc3)CC=C12 (configuration not stated)	28*	0	23	16	3	1
CSc1cccc(CN2CCC(Oc3cccc(C(=O)N4CCCC4)c3)CC2)c1	2	0	-3	9	2	-3
Cc1ccccc1-c1nnc(NC(=O)CSc2nc3ccccc3s2)s1	-6	-6	-6	-4	-3	-3
Cc1ccc(S(=O)(=O)N2CN(Cc3ccco3)c3nc4ccccc4nc32)cc1	1	1	11	4	1	16*
CC(=O)c1sc(C(C)(C)C)cc1NC(=O)c1ccccc1C(=O)O	3	0	-5	2	3	-6
CC(=O)C1=C(O)C(=O)N(c2ccc(S(N)(=O)=O)cc2)C1c1cccc([N+](=O)[O-])c1 (configuration not stated)	4	1	7	1	0	0
O=[N+]([O-])c1c(NCCCO)cc(SCc2ccco2)c2nonc12	-2	7	35*	5	-4	6
Cc1cccc(NC(=O)C(=O)NCCCN2CCOCC2)c1	-6	2	4	4	0	0
Cc1ccccc1C(=O)N1CCC(C(=O)Nc2cc(C(F)(F)F)ccc2N2CCCC2)CC1	5	-1	-4	5	1	3
O=C(O)c1cccc(-n2c(/C=C/c3ccc([N+](=O)[O-])cc3)nc3ccccc3c2=O)c1	30*	1	2	10	3	6
O=C(CS(=O)(=O)c1ccccc1)Nc1ccc(Br)cn1	-5	-2	2	3	0	-2
COc1cc(/C=C/c2ccc3cccc(O)c3n2)c(Br)cc1O	28*	-2	10	5	2	-4
O=C(O)c1ccccc1Nc1cccc(OCc2ccc3ccccc3n2)c1	30*	5	7	9	-1	3
Cc1ccccc1Cn1nnc2c1C(=O)c1ccccc1C2=O	6	4	38*	2	3	-9
O=C(Cc1c(F)cccc1Cl)Nc1ccccc1C(=O)N1CCCCC1	-2	2	4	10	5	-1
